KDM5B inh: blocks human KDM5B histone demethylase activity; Q9UGL1; KDM5B demethylase, FDH-coupled NADH fluorescence (FDH is formaldehyde dehydrogenase); Potency, µM (highest dose often 57.7 µM), most hits filed as inhibitors; hit rate 2.6% among 220,000; active means well fitted inhibition curve with a large enough effect; further: 0% is about no effect; nearly all actives have a fitted effect of over 70% in size
Target sequence (Q9UGL1 whole entry, looked up): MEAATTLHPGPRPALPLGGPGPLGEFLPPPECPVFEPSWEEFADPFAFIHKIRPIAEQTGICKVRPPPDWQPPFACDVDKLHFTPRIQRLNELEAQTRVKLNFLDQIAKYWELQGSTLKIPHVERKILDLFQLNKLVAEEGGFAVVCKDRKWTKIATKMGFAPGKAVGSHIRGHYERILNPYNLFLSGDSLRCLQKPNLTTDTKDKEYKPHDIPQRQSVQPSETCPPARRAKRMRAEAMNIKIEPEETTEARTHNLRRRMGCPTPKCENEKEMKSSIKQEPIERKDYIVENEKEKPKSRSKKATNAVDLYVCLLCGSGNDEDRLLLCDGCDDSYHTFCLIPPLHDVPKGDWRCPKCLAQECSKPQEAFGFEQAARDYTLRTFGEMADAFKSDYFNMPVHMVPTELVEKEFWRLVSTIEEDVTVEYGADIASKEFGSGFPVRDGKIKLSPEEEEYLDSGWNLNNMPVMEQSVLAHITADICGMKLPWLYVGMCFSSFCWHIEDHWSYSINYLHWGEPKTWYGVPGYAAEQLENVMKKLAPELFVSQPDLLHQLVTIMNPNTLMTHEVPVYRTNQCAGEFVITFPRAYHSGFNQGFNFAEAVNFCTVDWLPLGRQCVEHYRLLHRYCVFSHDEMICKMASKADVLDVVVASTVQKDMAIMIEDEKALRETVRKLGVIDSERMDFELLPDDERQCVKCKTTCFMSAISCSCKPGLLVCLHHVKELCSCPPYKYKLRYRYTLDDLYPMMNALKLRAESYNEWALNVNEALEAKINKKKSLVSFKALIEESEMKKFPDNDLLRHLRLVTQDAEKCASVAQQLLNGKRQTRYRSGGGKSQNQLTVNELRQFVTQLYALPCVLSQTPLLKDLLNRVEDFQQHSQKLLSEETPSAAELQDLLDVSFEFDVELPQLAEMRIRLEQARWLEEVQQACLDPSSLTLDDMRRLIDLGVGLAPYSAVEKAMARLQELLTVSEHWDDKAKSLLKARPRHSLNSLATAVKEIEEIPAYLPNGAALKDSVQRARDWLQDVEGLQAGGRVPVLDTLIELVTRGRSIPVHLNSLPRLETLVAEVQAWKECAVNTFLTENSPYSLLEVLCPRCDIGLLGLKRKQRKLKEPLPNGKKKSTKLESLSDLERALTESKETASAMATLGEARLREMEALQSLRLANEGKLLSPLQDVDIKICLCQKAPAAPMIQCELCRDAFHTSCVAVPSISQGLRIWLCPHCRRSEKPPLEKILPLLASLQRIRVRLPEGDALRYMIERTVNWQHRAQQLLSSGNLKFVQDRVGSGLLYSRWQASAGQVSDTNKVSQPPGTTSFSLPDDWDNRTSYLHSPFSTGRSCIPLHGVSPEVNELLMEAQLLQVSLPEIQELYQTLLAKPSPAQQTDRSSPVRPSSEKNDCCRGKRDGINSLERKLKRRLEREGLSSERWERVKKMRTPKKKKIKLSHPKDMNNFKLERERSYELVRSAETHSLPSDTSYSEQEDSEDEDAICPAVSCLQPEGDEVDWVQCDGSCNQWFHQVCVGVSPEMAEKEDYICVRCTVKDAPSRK
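Measured: NADH fluorescence change, 30 min, RT. System: KDM5BΔAP 200 nM final, H3K4me3 peptide, α-KG, Fe(II), ascorbate, NAD⁺ plus FDH, pH 7.5 HEPES. Compounds: titrated, 10 min pre-incubation with enzyme.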
* marks the source's active call; other numbers are inactive results; i = inactive. This excerpt belongs to a sample that is enriched for hits. Potency means the concentration at half of the fitted maximal effect.

SMILES	KDM5B inh
COc1cc(Nc2nc(-c3cccc(OC)c3OC)no2)cc(OC)c1OC	i
Cc1ccc(C(=O)NC2CC2)cc1NC(=O)c1ccc(C)c(S(=O)(=O)N2CCCCC2)c1	i
Cn1c(=O)c2c(ncn2Cc2ccccc2F)n(C)c1=O	i
CN1CCC2(Cc3ccccc3CN(C(=O)c3cccc(Cl)c3)C2)C1 (stereo not given)	i
CNc1nc2c(s1)C(c1ccccc1F)CC(=O)N2 (stereo not given)	35.5µM*
N#CC1(c2ccc(-c3cccc(CN4CCOCC4)c3)cc2)CCCC1	i
COc1ccc(C(=O)CSc2nnc(CNC(=O)c3ccccc3F)n2C)cc1OC	i
COc1ccc(-n2c(SCC3CCOCO3)nnc2-c2ccccc2)cc1OC (stereo not given)	i
Cc1noc2c(NC(C)C)cc(-c3ccccc3)nc12	i
c1ccc(CN2CCC[C@H]2c2nc(-c3ccc(N4CCOCC4)nc3)no2)cc1	31.6µM*
COc1ccc(CNc2ncnc3c2CN(C2CCNC2)C(=O)CN3C)cc1OC (stereo not given)	i
COc1cc(-c2ccnc3nc(C4CCC4)nn23)cc(OC)c1OC	22.4µM*
COc1ccccc1Nc1nc2nccc(-c3ccccc3OC)c2c(=O)[nH]1	i
O=C(NCc1ccncc1)c1nc2c(o1)CCN(Cc1ccccc1F)CC2	i
COc1ccc2c(c1)C=C(C(=O)Nc1ccc3ccc(=O)oc3c1)C=CO2	i
COCC(C)NS(=O)(=O)c1ccc(C)c(C)c1 (stereo not given)	i
COc1ccc(C(=O)NC2CCN(c3cnn(C)c(=O)c3)CC2)cc1	i
CC(=O)N1CCC(Cc2noc(-c3ccncc3)n2)C1 (stereo not given)	i
Fc1c(Cl)cccc1Nc1ncncc1-c1nc(-c2ccccc2)no1	i
Cc1ccc(-c2cc3c(=O)n(CCNC(=O)c4cnccn4)ccn3n2)cc1C	22.4µM*
Cc1nnc2ccc(-c3cccc(NC(=O)c4ccc(Br)o4)c3)nn12	i
O=C(c1cc2c(s1)CCCC2)N1CCN(c2ncccn2)CC1	i
O=C(NCCc1nc(-c2cccnc2)n[nH]1)C1NCCc2[nH]cnc21 (stereo not given)	7.94µM*
CN1CC2(CCN(C(=O)CCCc3ccccc3)CC2)CC1C(=O)N1CCOCC1 (stereo not given)	i
Cc1ccc(N(CCC#N)C(=O)CN(C)CC(=O)Nc2ccccc2Cl)cc1	i
SMILES	KDM5B inh
COCCNC(=O)C1(C)CN(Cc2ccccc2)Cc2ccc(N3CCOCC3)nc21 (stereo not given)	31.6µM*
COc1ccc(NC(=O)c2cccc3c2CCN3C(=O)Nc2ccc(F)cc2)cc1	i
COc1ccc(OC)c(CN2CCNc3cnc(-c4ccccc4)cc3C2)c1	31.6µM*
Cc1ccc(C(C)NC(=O)Nc2cccc(Cl)c2)c(C)c1 (stereo not given)	i
O=C(NCCc1ccccc1)C(=O)NCC(c1cccnc1)N1CCN(c2ccccc2F)CC1 (stereo not given)	i
O=C(CCc1c[nH]c2ccccc12)Nc1ccccc1F	i
CCC(Cn1ccnc1)NC(=O)c1cccc(NCc2ccc(F)cc2)c1 (stereo not given)	20µM*
CCC(=O)N1CCCCCCNC(=O)[C@@H]2C[C@@H](C(=O)N3CCN(c4ccccn4)CC3)C[C@@H]21	28.2µM*
CCNc1c(NC(=O)c2cccc(Cl)c2)c(=O)oc2ccccc12	i
COC[C@@H]1CN(C(=O)c2ccc(C#N)cc2)C[C@H]1c1nc(C)no1	i
C=CCN1CCN(C(=O)c2cccs2)CC1	i
C[C@@H]1C(=O)O[C@H]2[C@H]1CC[C@@]1(C)Cc3sc(Nc4ccc(F)cc4)nc3[C@@H](C)[C@H]21	i
O=C(NCc1cccc(Cl)c1)c1ccc2ccccc2n1	i
Cc1ccsc1C(=O)N1CCc2c(nc3cc[nH]n3c2=O)C1	31.6µM*
COc1ccc(NC(=O)C(Sc2nnc(-c3ccco3)n2N)c2ccccc2)cc1Cl (stereo not given)	i
Cc1ccc(OCC(=O)N2CCN(c3ncccn3)CC2)cc1	i
COc1cccc(CN2CCc3nc(C(=O)N4CCOCC4)oc3CC2)c1	i
CC(C)(CC(=O)O)CC(=O)N[C@H]1C[C@H]2C(=O)Nc3ccc(-c4ccsc4)cc3C(=O)N2C1	i
Cc1ccc(CNC(=O)C2(CCO)CCN(c3ncccn3)C2)o1 (stereo not given)	28.2µM*
O=C(NCCN1CCOCC1)c1noc(-c2ccccc2F)n1	i
COc1ccc2nc3n(c2c1)[C@@H](CNS(=O)(=O)c1ccc(F)cc1)COC3	i
COc1ccc(C2C(C(C)=O)=C(O)C(=O)N2c2ccc(C)cc2)c(OC)c1 (stereo not given)	i
Cc1noc(C(C)C)c1C(=O)Nc1ccc(SC(F)F)cc1	i
Cc1ccc(NC(C)c2nc3scc(-c4ccco4)c3c(=O)[nH]2)cc1C (stereo not given)	i
CCCn1c(C)cc(C(=O)COC(=O)c2cc(C)nc3ccccc23)c1C	i
SMILES	KDM5B inh
CO[C@H]1[C@H](NC(=O)c2c(F)ccc(C)c2F)c2ccccc2C12CCNCC2	i
CC(NC(=O)CCc1ncc(-c2ccc(Cl)cc2)o1)c1ccc(S(C)(=O)=O)cc1 (stereo not given)	i
Cc1c(Cl)cccc1Nc1ncncc1-c1nc(-c2ccccc2)no1	i
COC[C@@H]1CN(c2cnccn2)C[C@H]1C(=O)NCc1ccco1	25.1µM*
CC(C)C[C@@H]1N[C@H](C(=O)NC2CCC2)Cc2cn(CC3CC3)c3cccc1c23	i
O=c1[nH]c(C2CCCN(Cc3ccccc3C(F)(F)F)C2)nn1-c1ccccc1 (stereo not given)	i
Cn1c(=O)c2nc(SCCC(=O)O)n(C)c2n(C)c1=O	i
COc1ccc(Nc2nc(N3CCN(C(=O)c4ccco4)CC3)nc3c2cnn3C)cc1	i
COc1ccc(-c2ccnc3nc(C4CCCO4)nn23)c(F)c1 (stereo not given)	25.1µM*
O=C(Cc1ccc2c(c1)OCO2)N1CCNc2cnc(Nc3cccc(C(F)(F)F)c3)nc2C1	14.1µM*
CC(C1CC1)N(Cc1ccc(C(N)=O)cc1)C1CC1 (stereo not given)	i
Cn1c(SCC(=O)Nc2sccc2C#N)nnc1-c1cccc(Cl)c1	i
COc1ccc(-c2nc(CN3CCC(C(=O)NCCc4ccccc4)CC3)c(C)o2)cc1OC	i
Cc1ccc(CN2CCN(C(=O)CC(C)(C)C)CC2)cc1	i
CC(C)CC(NC(=O)CSc1ccccc1)C(=O)N(C)C (stereo not given)	i
Cc1c(C)c2cc(Cl)c(OCC(=O)NCc3ccccn3)cc2oc1=O	i
CC1(C)CC(Nc2ncnc3ccccc23)CC(C)(C)N1	i
Cc1ccccc1-c1nccn2c(C3CN(C(=O)c4cc5ccccc5[nH]4)C3)ncc12	50.1µM*
CC(C)Oc1ccc(CNC(=O)c2ccc(Cn3ccn4nc5c(c4c3=O)CCCC5)cc2)cc1	25.1µM*
CC(NC(=O)CC12CC3CC(CC(C3)C1)C2)C12CC3CC(CC(C3)C1)C2 (stereo not given)	i
Cc1cccc(NC(=S)NN=C2CCCC2)c1	i
CN(C)Cc1nnc(C2CC(NC(=O)c3ccc4c(c3)CCC4)C2)n1C (stereo not given)	i
CCc1nncn1C1CCN(S(=O)(=O)c2cc(OC)ccc2OC)CC1	i
CC1(C)CC(=O)C2=C(C1)Nc1[nH]n(-c3ccccc3)c(=O)c1C2c1ccc(O)cc1 (stereo not given)	i
Cc1ccccc1-c1cnc2n[nH]c(-c3ccccc3)c2n1	31.6µM*
COc1ccc(NS(=O)(=O)c2cccc(C(=O)N3c4ccccc4CC3C)c2)cc1 (stereo not given)	i
Cc1ccc(NC(=O)CNc2nc(Nc3ccccc3)nc(Nc3ccccc3)n2)cc1C	i
